Laboratory results: ChEMBL document CHEMBL3988442, “University of Dundee, Small-Polar-MMV Screening Library” (2021)
Hit rate of the full screen: of about 48,000 compounds, about 13,000 (27%) showed an effect of 50% or more. The list shows a part of the results.

What follows are molecules tested on Wolbachia pipientis (assay: Anti-Wolbachia Cell-Based Screen). Conditions: 5 µM.
Assay type: functional
Parameters: scale not given: in the data most compounds retested in dose-response had high values

Row | Compound | Percent Effect
1 | CCc1nc(C)c(-c2nccn2CC2CCN(C3CCCC3)CC2)[nH]1 | -19.3%
2 | Cc1nc2c(C(=O)O)cccc2n1-c1ccc(C(=O)N2CCCC2)o1 | -15.07%
3 | Cc1nn(C)cc1-c1ccnc(N(C)Cc2noc(C(C)C)n2)n1 | 1.029%
4 | Cc1cccc(C(=O)N2CCCCC2c2nc(C)cs2)n1 (stereo not drawn) | 80.1%
5 | Cl.Cl.Fc1cccc(-c2c[nH]c(C3CCCN3)n2)c1 (stereo not drawn) | -26.74%
6 | CCOc1ccc(S(=O)(=O)NCCCc2ccc(N(C)C)cc2)cc1F | 11.9%
7 | CCC(CC)C(O)CNC(=O)Nc1cc(C)nn1C (stereo not drawn) | 91.79%
8 | O=C(NC1CC1)[C@@H]1C[C@@H]2CCN(Cc3ccoc3)C[C@@H]2O1.O=C(O)C(F)(F)F | 102.1%
9 | Cc1cc(CNC(=O)Nc2cccc(COCCOC(C)C)c2)no1 | 4.138%
10 | CSCc1cccc(S(=O)(=O)NCc2cnn(C)c2C)c1 | -8.017%
11 | Cc1cc(CNc2ccc3nc(C)sc3c2)no1 | 5.343%
12 | O=S1(=O)CCC(S(=O)(=O)c2cccc(S(=O)(=O)N3CCCC3)c2)C1 (stereo not drawn) | 102.5%
13 | CCN(c1ccc(C(=O)N2CCCC(C)C2)cc1)S(=O)(=O)CC (stereo not drawn) | -3.775%
14 | O=C(CC1CC1)N1CCC2(CC1)CN(c1cccnc1)C(=O)CO2.O=C(O)C(F)(F)F | 86.93%
15 | CSc1ncccc1C(=O)NC(C)c1cccc(N2CCOC2=O)c1 (stereo not drawn) | 5.443%
16 | Cn1nnc2c1CCN(S(C)(=O)=O)C2COCc1ccccc1 (stereo not drawn) | -3.39%
17 | O=C(NCc1nnc2n1CCCCC2)N(Cc1ccccn1)C1CC1 | -22.11%
18 | CCC(C)N1CCc2c(C(=O)N3CCOCC3)n[nH]c2C1 (stereo not drawn) | -26.93%
19 | CCN(CC(F)(F)F)C(=O)C1CCCN(Cc2ccccn2)C1 (stereo not drawn) | 10.59%
20 | O=C(NC[C@H]1CC[C@H](c2ccnc3ncnn32)CC1)c1ccccn1 | 132.7%
21 | CCN(C)c1ncnc2c1CCN(C(=O)c1ccno1)CC2 | -25.29%
22 | CNc1nc(C(=O)NCc2cccnc2N(C)C2CCCCC2)cs1 | 1.168%
23 | CC(C)c1ccc(S(=O)(=O)NC2(CC(N)=O)CCC2)cc1 | -1.072%
24 | COc1cc(C)ccc1OCCC(=O)N1CCCC1Cn1cccn1 (stereo not drawn) | 6.133%
25 | O=C(COC1CCOC1)N(CC(F)F)c1cccc(Cl)c1 (stereo not drawn) | -1.811%

Row | Compound | Percent Effect
26 | CS(=O)(=O)N1CCCN(CCCSCc2ccccc2)CC1 | 0.2965%
27 | CCN1CCCC1(C)c1nc(C)cc(N)n1 (stereo not drawn) | 113.3%
28 | Cc1nc(-c2cccc(C(=O)O)c2)cc(C2CCCN(C(C)C)C2)n1 (stereo not drawn) | 109.5%
29 | CC[C@H](C)Nc1nccc(-c2cnc3sc(C)c(C)n3c2=O)n1 | -3.163%
30 | CCOc1ccc(SCCS(=O)(=O)CC)cc1 | 102.3%
31 | O=C(c1ccc(O)nc1)N1CCN(C(=O)c2ccc(F)cc2F)CC1 | -4.376%
32 | CNC(=O)NC(=O)C(C)N1CCCc2cc(OC)ccc2C1 (stereo not drawn) | -11.16%
33 | CCn1ccnc1CN1CCCC(N(C)CCc2ccccc2)C1 (stereo not drawn) | 3.806%
34 | Cc1cccc(NC2CCN(C(=O)Nc3cccc4[nH]ccc34)CC2)n1 | -4.499%
35 | CC[C@H]1COCCN1C(=O)CCCn1nnc(-c2ccc(F)cc2)n1 | -1.392%
36 | Cn1cc(S(=O)(=O)N2CCCC2Cn2ccnc2)cc1C(N)=O (stereo not drawn) | -5.902%
37 | CCC(CC)NC(=O)c1cccnc1-n1cccn1 | 10.93%
38 | Cc1noc(C)c1-c1cc(CCC2CN(CCC(N)=O)CCO2)ncn1 (stereo not drawn) | 120.1%
39 | CN(CCc1ccccn1)C(=O)C(c1cccnc1)N1CCOCC1 (stereo not drawn) | 2.073%
40 | COc1ccccc1C(=O)NC(CC(=O)O)c1cccs1 (stereo not drawn) | 13.12%
41 | CCCC(=O)NC1CCCN(Cc2cccs2)C1 (stereo not drawn) | 90.44%
42 | Cc1ncc(S(C)(=O)=O)c(N2CCCCCC2)n1 | 3.738%
43 | O=C1NCC(CN2CCc3onc(-c4ccc(C(F)(F)F)cc4)c3C2)O1 (stereo not drawn) | 4.598%
44 | CC(C)N(CCNC(=O)N1CCCC(N(C)C)C1)C1CC1 (stereo not drawn) | 3.264%
45 | CC(C)(NC(=O)C1CCCN(C2CCCC2)C1)c1nnc(N)s1 (stereo not drawn) | -3.514%
46 | CC(C)c1nnc(NC(=O)N(C)Cc2ccncc2)s1 | 78.38%
47 | CC(=O)N1CCC(c2cc(C(F)(F)F)n3ccnc3n2)CC1 | 1.424%
48 | CSc1ncccc1C(=O)N(CCO)Cc1ccccc1 | 110.2%
49 | COc1ncccc1C(=O)N1CCCC(c2cc(C)[nH]n2)C1 (stereo not drawn) | -2.172%
50 | CN(C)CCN1C(=O)CCCC12CCCN(C(=O)c1ccncc1)C2.O=C(O)C(F)(F)F.O=C(O)C(F)(F)F (stereo not drawn) | 106.1%

Row | Compound | Percent Effect
51 | Cc1cc(C2CCCN2C(=O)CN2CCc3ccccc32)on1 (stereo not drawn) | -2.751%
52 | Cc1cc(C)cc(-c2cc(C3CCOC3)c(C#N)c(N)n2)c1 (stereo not drawn) | 8.915%
53 | Cn1ccnc1CN1CCCC1c1noc(C2CC2)n1 (stereo not drawn) | 3.243%
54 | CN1CC[C@H](N(Cc2ccccc2)C2COC2)C[C@H](O)C1 | 101.7%
55 | Cc1cc(C(C)NC(=O)c2cnc3onc(C)c3c2)c(C)o1 (stereo not drawn) | 7.597%
56 | Cc1nc(C)n(CC2CN(CC(=O)Nc3nccs3)CCO2)n1 (stereo not drawn) | 1.962%
57 | c1ccc2c(Cc3nnc([C@H]4CCN(C5CCC5)C4)o3)c[nH]c2c1 | -3.783%
58 | Cc1ccc(N2CCC(C3CCN(CC(C)C)CC3)C2)nn1 (stereo not drawn) | -23.48%
59 | Cc1cccn2c(CNC(C)CCc3ccc(O)cc3)cnc12 (stereo not drawn) | -2.833%
60 | CCOc1ccc(NC(=O)N2CCOC(C(N)=O)C2)cc1Cl (stereo not drawn) | 142.8%
61 | CCOCC(O)CN1CCN(C(=O)C2CC2)CC1 (stereo not drawn) | 3.304%
62 | Cc1ccc(N2CCC3(CCN(Cc4nccs4)CC3)CC2)nn1 | 5.38%
63 | O=C1CC(c2cccs2)c2cnn(C3CCCC3)c2N1 (stereo not drawn) | 48.91%
64 | CCc1nc(C)c([C@H]2CN(C)C[C@@H]2C(=O)NCc2ccccn2)[nH]1 | -14.52%
65 | Cc1nc(CN2CCCC(Cn3cc(CCO)nn3)C2)c[nH]1 (stereo not drawn) | 12.54%
66 | O=C(CCNc1ncc2c(n1)CCN2c1ccccc1)N1CCCC1 | 15.12%
67 | Cn1cccc1C(=O)N1CC[C@@H]2[C@@H]1CC(=O)N2CC1CCOCC1 | -5.807%
68 | COCCc1noc(CN2CCC3(CCCO3)CCC2=O)n1 (stereo not drawn) | -3.143%
69 | Cn1ccnc1CN1CCN(CC(=O)NCc2cccs2)CC1 | 99.27%
70 | Cc1ccc(N2CCCN(C(=O)CC3C=CCC3)CC2)nn1 (stereo not drawn) | 107%
71 | COCC(=O)N1CCC2(COCc3cnc(NCc4ccco4)nc32)C1 (stereo not drawn) | 94.68%
72 | N#Cc1ccc(N2CCCN(CC(=O)N3CCNC(=O)C3)CC2)cc1 | -15.62%
73 | O=C(O)C(F)(F)F.O=C(c1ccc(F)cc1)N1CCC2(CCN(Cc3ccccn3)C2=O)C1 (stereo not drawn) | 89.07%
74 | COCC(=O)N1CCC2(CC1)CC(OC)CO2 (stereo not drawn) | -10.72%
75 | Cc1cnn(CC(=O)NC2CCCc3cc(OC(F)F)ccc32)c1 (stereo not drawn) | -5.352%

Row | Compound | Percent Effect
76 | O=C(c1cnc(OCC(F)(F)F)c(Cl)c1)N1CCc2ccc(O)cc2C1 | -3.134%
77 | CSc1ccccc1CN1CCCn2nc(CNC(=O)N(C)C)cc2C1 | 2.043%
78 | CC(=O)N(Cc1noc(C)n1)C1CCN(Cc2ccccc2C#N)C1 (stereo not drawn) | -0.5328%
79 | CN(C)C(=O)Cc1ccc(NC(=O)c2cn(C)nn2)cc1 | -4.709%
80 | O=C(O)C(F)(F)F.O=C(O)C(F)(F)F.c1csc(CN2CCCn3cnc(CN4CCCC4)c3C2)c1 | -7.451%
81 | Cc1c(C2=NS(=O)(=O)N(C)C(C(=O)Nc3ccc(Br)cc3)=C2)cnn1C | 158.8%
82 | CN1CCC(CNC(=O)NCc2ccc(N(C)C)cc2)CC1 | -5.904%
83 | O=C(CSCC1CC1)N1C[C@@H]2CC[C@H](C1)N(Cc1ccccn1)C2=O | 4.164%
84 | CC(=O)Nc1nc(COc2nc(C)no2)cs1 | -3.939%
85 | CN(CC(=O)NC(C)(C)C)Cc1cccc2c1OCCO2 | -43.12%
86 | CC(C)CC(=O)NCc1cccc(OCCN(C)C2CCOCC2)c1 | -19.6%
87 | Cc1cc(C(=O)N2C[C@@H]3[C@@H](CN(C)CCc4ccccn4)[C@@H]3C2)c(C)o1 | -1.529%
88 | Cc1cccc(NC(=O)CN2C(=O)CC(C)(C)c3ccccc32)n1 | 106.1%
89 | CCc1nc(CN2CCCC(NCc3nnc(C4CC4)n3C)C2)no1 (stereo not drawn) | 109.6%
90 | COCc1nc2ncc3c(=O)n(-c4ccc(C(C)=O)cc4)ccc3n2n1 | 38.7%
91 | CN(C)c1nccnc1C1CCCN(c2cnccn2)C1 (stereo not drawn) | 115.4%
92 | CCc1ccc(CNC(=O)CCNc2ncccn2)s1 | 5.252%
93 | CN(Cc1csc(-c2ccccc2)n1)Cc1ncccc1C(=O)O | 4.154%
94 | Fc1cnc(N2CCCn3c(nnc3Cn3cccc3)C2)nc1.O=C(O)C(F)(F)F | 0.8563%
95 | CC(C)NC(=O)C1CCc2nnc(CNC(=O)c3cccnc3)n21 (stereo not drawn) | 109.4%
96 | Cc1nc2sccn2c1C(=O)N1CCc2c(nc(N)[nH]c2=O)C1 | -0.7078%
97 | CC1CN(C(=O)CN(Cc2ccccc2Cl)C2CCCC2)CCO1 (stereo not drawn) | 167.1%
98 | Cc1cc(C2CCCN(C(=O)c3cnn(C)c3)C2)ccn1 (stereo not drawn) | -11.66%
